Assay [1] is described as follows: ATG_GRE_CIS: Attagene CIS-FACTORIAL HepG2 Assay for human Glucocorticoid Response Elements (GRE) (AID 2282947; active = hit-call score of the fitted dose curve at least 0.9, where 1 is the maximum; inactive = score below 0.9). To be noted: HepG2 GRE cis-reporter, Attagene multiplex mRNA; actives raise or lower the signal. A digest of the protocol: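 HepG2 cells transiently transfected with multiple cis-promoter reporter units measure endogenous TF activity; 24 h compound exposure. Reporter mRNA quantified by RT-PCR, FAM labelling, HpaI digestion and capillary electrophoresis; bidirectional fit vs DMSO baseline.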

Assay [2] is described as follows: ATG_M_06_CIS: Attagene CIS-FACTORIAL HepG2 Assay for M06 Transcription Factor (Internal Marker) (AID 2282950; active = hit-call score of the fitted dose curve at least 0.9, where 1 is the maximum; inactive = score below 0.9). To be noted: HepG2 Attagene CIS-FACTORIAL M06 internal marker reporter; actives raise or lower the signal. A digest of the protocol: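 Read-out is fluorescence of labelled reporter cDNA fragments resolved by capillary electrophoresis after RT-PCR. Cells: HepG2 carrying transfected cis-promoter reporter units, treated 24 h. Gain or loss of signal fitted relative to DMSO.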

A short description of assay [3]: ATG_TGFb_CIS: Attagene CIS-FACTORIAL HepG2 Assay for human Transforming Growth Factor (TGF) (AID 2282967; active = hit-call score of the fitted dose curve at least 0.9, where 1 is the maximum; inactive = score below 0.9). To be noted: HepG2 Attagene CIS TGFb reporter, mRNA transcription; actives raise or lower the signal. A digest of the protocol: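 Transient MRTU transfection of HepG2 (FuGene 6). Dose 24 h. TriZol RNA, oligo(dT) RT, PCR, 6-FAM primer extension, HpaI cut, CE. Bidirectional fit, DMSO = baseline.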

Assay [4] can be described thus: ATG_M_19_TRANS: Attagene TRANS-FACTORIAL HepG2 Assay for M19 Transcription Factor (Internal Marker) (AID 2282974). To be noted: HepG2 Attagene TRANS-FACTORIAL M19 internal marker reporter. A digest of the protocol: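 Transfected HepG2 (GAL4-UAS MRTUs), 24 h compound, TriZol RNA, DNase-treated RT, reporter PCR, FAM label, HpaI digest, CE fluorescence; gain vs DMSO.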

Assay [5] is described as follows: ATG_M_06_TRANS: Attagene TRANS-FACTORIAL HepG2 Assay for M06 Transcription Factor (Internal Marker) (AID 2282983).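 Note: reporter transcript level by RT-PCR then capillary electrophoresis fluorescence.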 To be noted: HepG2 Attagene TRANS M06 internal marker reporter. In short, it runs like this: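 Cells: HepG2, transient multi-reporter transfection. Exposure: 24 h. Detection: RT-PCR, 6-FAM labelling, HpaI digestion (2 h, 37 °C), capillary electrophoresis. Baseline: DMSO.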

The target in assay [6] is Nuclear receptor subfamily 1 group I member 2 (Homo sapiens) (UniProt O75469). Description: ATG_PXR_TRANS: Attagene TRANS-FACTORIAL HepG2 Assay for human Pregnane X Receptor (PXR) (AID 2283008). A digest of the protocol:
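HepG2 cells transiently transfected with multiple reporter units, here a PXR-GAL4 chimera driving a GAL4-UAS reporter; 24 h compound exposure. Reporter mRNA measured by RT-PCR, FAM labelling and capillary electrophoresis; gain of signal fitted against DMSO baseline.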

Assay [7] addresses human Retinoid X Receptor beta (RXRb), RXRB (gene 6257) (UniProt P28702). Put plainly: ATG_RXRb_TRANS: Attagene TRANS-FACTORIAL HepG2 Assay for human Retinoid X Receptor beta (RXRb) (AID 2283013). A digest of the protocol:
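HepG2 cells transiently transfected with multiplexed reporter units driven by GAL4-UAS and exogenous chimeric NR-Gal4 proteins; treated 24 h. Reporter mRNA measured by RT-PCR, 6-FAM labelling and capillary electrophoresis; gain-of-signal fitted versus DMSO baseline.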

Assay [8] can be described thus: ATG_M_61_CIS: Attagene CIS-FACTORIAL HepG2 Assay for M61 Transcription Factor (Internal Marker) (AID 2282937; active = hit-call score of the fitted dose curve at least 0.9, where 1 is the maximum; inactive = score below 0.9). To be noted: HepG2 Attagene CIS-FACTORIAL M61 internal marker reporter; actives raise or lower the signal. In short, it runs like this:
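Transfect HepG2 with MRTUs; dose 24 h; isolate RNA; reverse-transcribe with DNase I treatment; PCR-amplify, FAM-label and cut with HpaI for 2 h at 37 C; resolve by CE. Bidirectional fitting against DMSO.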

Assay [9] is described as follows: ATG_EGR_CIS: Attagene CIS-FACTORIAL HepG2 Assay for human Early Growth Response 1 (EGR1) (AID 2282938; active = hit-call score of the fitted dose curve at least 0.9, where 1 is the maximum; inactive = score below 0.9). To be noted: HepG2 Attagene CIS-FACTORIAL EGR reporter mRNA; actives raise or lower the signal. In short, it runs like this: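 After a 24 h treatment of transiently transfected HepG2 cells, total RNA was reverse-transcribed and reporter sequences PCR-amplified, labelled and run on capillary electrophoresis. Reporters sit under cis-regulatory promoters sensing endogenous factors.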

Assay [10] in a line: ATG_NFI_CIS: Attagene CIS-FACTORIAL HepG2 Assay for human Nuclear Factor I (NFI) (AID 2282989; active = hit-call score of the fitted dose curve at least 0.9, where 1 is the maximum; inactive = score below 0.9). To be noted: HepG2 cis-regulatory reporter, NFI response element transcription; actives raise or lower the signal. In short, it runs like this:
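Transient MRTU transfection of HepG2 → 24 h chemical dosing → total RNA, oligo(dT) RT → PCR, 6-FAM primer extension, HpaI cut → capillary electrophoresis. Endpoint fitted bidirectionally relative to DMSO.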

Assay [11] addresses Cellular tumor antigen p53 (Homo sapiens) (UniProt P04637). Description: TOX21_p53_BLA_p2_ratio: Tox21 HCT-116 p53 Agonism Beta-lactamase Assay, Ratio, Phase 2 (AID 2283592). A digest of the protocol:
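Gain-of-signal p53 agonism was scored from the beta-lactamase FRET ratio (460/530 nm, 405 nm excitation) in HCT116 cells treated 16 h at 37C, 5% CO2, with DMSO serving as negative control and baseline.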

The target is the same in assay [12]. Description: TOX21_p53_BLA_p3_ratio: Tox21 HCT-116 p53 Agonism Beta-lactamase Assay, Ratio, Phase 3 (AID 2283596). In short, it runs like this: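 HCT116 p53-bla cells (4000/well) given compound in DMSO (217-fold dilution) after 5 h, incubated 16 h at 37C. CCF4-AM substrate 2 h at room temperature; 460/530 nm emission ratio, gain fitted against DMSO.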
For assay [13] the target is unchanged. Put plainly: TOX21_p53_BLA_p5_ratio: Tox21 HCT-116 p53 Agonism Beta-lactamase Assay, Ratio, Phase 5 (AID 2283599). A digest of the protocol:
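HCT-116 cells carrying a p53-inducible beta-lactamase reporter were seeded at 4000 cells/well and dosed after 5 h with compound in DMSO (217-fold dilution). After 16 h at 37C, CCF4-AM substrate was added for 2 h, and the 460/530 nm emission ratio was scored as gain-of-signal versus DMSO.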

The nature of assay [14]: TOX21_p53_BLA_p5_viability: Viability Assessment in the Tox21 HCT-116 p53 Agonism Beta-lactamase Assay, Phase 5 (AID 2283600). In short, it runs like this:
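After the 460/530 nm beta-lactamase measurement, the wells received an ATP-detection luciferase reagent; signal was read 30 min later at RT. Compound treatment lasted 16 h on cells pre-incubated 5 h post-seeding.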

Assay [15] addresses Cellular tumor antigen p53 (Homo sapiens) (UniProt P04637). Description: TOX21_p53_BLA_p4_ratio: Tox21 HCT-116 p53 Agonism Beta-lactamase Assay, Ratio, Phase 4 (AID 2283601). In short, it runs like this: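 HCT116 cells carrying an inducible beta-lactamase reporter were plated at 4000 cells/well, rested 5 h, then exposed to compounds in DMSO (217-fold dilution) for 16 h at 37C. CCF4-AM substrate was loaded 2 h at room temperature; 460/530 nm emission ratio scored gain-of-signal versus DMSO.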

Assay [16] can be described thus: ATG_PPRE_CIS: Attagene CIS-FACTORIAL HepG2 Assay for human Peroxisome Proliferator-activated Response Element (PPRE) (AID 2282958; active = hit-call score of the fitted dose curve at least 0.9, where 1 is the maximum; inactive = score below 0.9). To be noted: HepG2 PPRE cis-element reporter, Attagene transcription factor profiling; actives raise or lower the signal. In short, it runs like this: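 PPRE activity in HepG2: transient cis-reporter transfection, 24 h compound incubation, reporter mRNA by RT-PCR and CE fluorescence; gain/loss fitted against DMSO.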

The target of assay [17] is Hepatocyte nuclear factor 4-alpha (Homo sapiens) (UniProt P41235). Description: ATG_HNF4a_TRANS: Attagene TRANS-FACTORIAL HepG2 Assay for human Hepatocyte Nuclear Factor 4 alpha (HNF4a) (AID 2282982). To be noted: HepG2 HNF4a transactivation reporter, mRNA readout. A digest of the protocol:
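HepG2 cells transiently transfected with multiplexed GAL4-UAS reporter units responsive to chimeric NR-GAL4 proteins; compound exposure 24 h. Reporter mRNA quantified by RT-PCR, 6-FAM labelling, HpaI digestion and capillary electrophoresis; gain of signal versus DMSO baseline.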

In assay [18] the target is Retinoic acid receptor RXR-alpha (Homo sapiens) (UniProt P19793). Put plainly: ATG_RXRa_TRANS: Attagene TRANS-FACTORIAL HepG2 Assay for human Retinoid X Receptor alpha (RXRa) (AID 2283012). In short, it runs like this: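 HepG2 cells transiently transfected with multiplexed GAL4-UAS reporter units and chimeric NR-GAL4 fusions, dosed 24 h. Reporter mRNA measured by RT-PCR, FAM labelling, HpaI digestion and capillary electrophoresis; gain-of-signal fitted relative to DMSO baseline.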

Assay [19] is described as follows: ATG_RORE_CIS: Attagene CIS-FACTORIAL HepG2 Assay for human RAR-related Orphan Receptor Element (RORE) (AID 2282959; active = hit-call score of the fitted dose curve at least 0.9, where 1 is the maximum; inactive = score below 0.9). To be noted: HepG2 Attagene cis-factorial RORE reporter, mRNA; actives raise or lower the signal. In short, it runs like this:
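A 24-hour exposure of transfected HepG2 hepatoma cells precedes RNA isolation and reporter RT-PCR. Labeled products are digested with HpaI and resolved by capillary electrophoresis, with gain or loss of signal scored relative to DMSO.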

In assay [20] the target is Nuclear respiratory factor 1 (Homo sapiens) (UniProt Q16656). Description: ATG_NRF1_CIS: Attagene CIS-FACTORIAL HepG2 Assay for human Nuclear Respiratory Factor 1 (NRF1) Orphan Gene (AID 2282987; active = hit-call score of the fitted dose curve at least 0.9, where 1 is the maximum; inactive = score below 0.9). To be noted: HepG2 NRF1 cis-element reporter, Attagene multiplex; actives raise or lower the signal. In short, it runs like this:
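Measured: fluorescent reporter-specific RT-PCR products from transfected HepG2 cells, separated by capillary electrophoresis. Exposure lasted 24 h. Analysis used bidirectional curve fitting with DMSO as negative control.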

Values joined by “and” are separate entries in the source; they are usually repeats but may differ in a detail not shown here. Identical values can stand only once. Inconclusive results are not listed. Some compounds were tested as several samples or in several runs, with calls that do not always agree. Active and inactive are the calls of the source. Rule for the calls, unless noted: active = hit-call score of the fitted dose curve at least 0.9, where 1 is the maximum; inconclusive = response in the unintended direction; inactive = score below 0.9.

Chain of Cellular tumor antigen p53 (Homo sapiens) (P04637 whole entry, looked up): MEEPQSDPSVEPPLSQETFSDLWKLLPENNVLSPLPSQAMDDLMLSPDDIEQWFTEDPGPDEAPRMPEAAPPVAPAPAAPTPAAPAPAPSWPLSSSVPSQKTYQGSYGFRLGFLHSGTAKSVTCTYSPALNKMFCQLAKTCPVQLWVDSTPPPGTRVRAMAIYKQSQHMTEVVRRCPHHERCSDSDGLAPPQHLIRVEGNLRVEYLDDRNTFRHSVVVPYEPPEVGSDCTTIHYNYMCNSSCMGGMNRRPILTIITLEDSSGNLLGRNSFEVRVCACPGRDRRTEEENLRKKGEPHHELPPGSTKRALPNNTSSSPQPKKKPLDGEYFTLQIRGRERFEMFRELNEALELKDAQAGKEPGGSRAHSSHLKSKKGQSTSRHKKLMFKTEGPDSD
Chain of human Retinoid X Receptor beta (RXRb), RXRB (gene 6257) (P28702 whole entry, looked up, the tested form may be a part): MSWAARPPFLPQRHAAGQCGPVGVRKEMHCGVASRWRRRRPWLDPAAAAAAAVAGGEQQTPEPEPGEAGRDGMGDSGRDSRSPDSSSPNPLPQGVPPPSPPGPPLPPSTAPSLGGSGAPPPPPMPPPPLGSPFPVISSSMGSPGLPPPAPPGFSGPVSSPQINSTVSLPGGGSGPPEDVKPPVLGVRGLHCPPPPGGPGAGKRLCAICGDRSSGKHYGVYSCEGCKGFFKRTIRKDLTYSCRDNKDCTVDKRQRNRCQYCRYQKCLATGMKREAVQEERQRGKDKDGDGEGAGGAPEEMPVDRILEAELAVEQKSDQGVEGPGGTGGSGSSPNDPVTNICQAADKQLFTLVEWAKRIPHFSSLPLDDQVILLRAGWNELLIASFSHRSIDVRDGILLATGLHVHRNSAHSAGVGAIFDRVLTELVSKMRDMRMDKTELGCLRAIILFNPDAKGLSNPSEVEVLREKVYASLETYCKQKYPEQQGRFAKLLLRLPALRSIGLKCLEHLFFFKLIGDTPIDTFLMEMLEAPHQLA
Chain of Nuclear receptor subfamily 1 group I member 2 (Homo sapiens) (O75469 whole entry, looked up, the tested form may be a part): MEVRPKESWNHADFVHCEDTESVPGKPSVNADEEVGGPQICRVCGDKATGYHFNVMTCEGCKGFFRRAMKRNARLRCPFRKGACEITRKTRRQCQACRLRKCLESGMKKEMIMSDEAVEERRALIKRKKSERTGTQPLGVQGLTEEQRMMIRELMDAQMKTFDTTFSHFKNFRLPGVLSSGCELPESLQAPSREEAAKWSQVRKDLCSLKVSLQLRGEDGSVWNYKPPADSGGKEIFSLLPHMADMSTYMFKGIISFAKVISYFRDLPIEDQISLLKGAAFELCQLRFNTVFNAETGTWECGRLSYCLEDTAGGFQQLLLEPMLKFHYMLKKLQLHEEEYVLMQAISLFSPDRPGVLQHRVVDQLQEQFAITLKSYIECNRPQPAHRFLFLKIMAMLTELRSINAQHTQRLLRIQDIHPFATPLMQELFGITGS
Chain of Hepatocyte nuclear factor 4-alpha (Homo sapiens) (P41235 whole entry, looked up, the tested form may be a part): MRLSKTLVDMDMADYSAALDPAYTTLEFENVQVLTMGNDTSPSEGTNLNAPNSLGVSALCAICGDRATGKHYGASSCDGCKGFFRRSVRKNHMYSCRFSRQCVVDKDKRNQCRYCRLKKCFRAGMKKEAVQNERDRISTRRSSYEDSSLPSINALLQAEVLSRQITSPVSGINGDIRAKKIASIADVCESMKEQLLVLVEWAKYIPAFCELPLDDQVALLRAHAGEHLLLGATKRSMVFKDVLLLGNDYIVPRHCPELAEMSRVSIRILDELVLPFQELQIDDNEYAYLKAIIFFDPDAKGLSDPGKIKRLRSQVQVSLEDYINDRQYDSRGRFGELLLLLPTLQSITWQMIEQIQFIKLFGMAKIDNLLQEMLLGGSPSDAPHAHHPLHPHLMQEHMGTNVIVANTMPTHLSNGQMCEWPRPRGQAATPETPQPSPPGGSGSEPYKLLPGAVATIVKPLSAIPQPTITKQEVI
Chain of Nuclear respiratory factor 1 (Homo sapiens) (Q16656 whole entry, looked up): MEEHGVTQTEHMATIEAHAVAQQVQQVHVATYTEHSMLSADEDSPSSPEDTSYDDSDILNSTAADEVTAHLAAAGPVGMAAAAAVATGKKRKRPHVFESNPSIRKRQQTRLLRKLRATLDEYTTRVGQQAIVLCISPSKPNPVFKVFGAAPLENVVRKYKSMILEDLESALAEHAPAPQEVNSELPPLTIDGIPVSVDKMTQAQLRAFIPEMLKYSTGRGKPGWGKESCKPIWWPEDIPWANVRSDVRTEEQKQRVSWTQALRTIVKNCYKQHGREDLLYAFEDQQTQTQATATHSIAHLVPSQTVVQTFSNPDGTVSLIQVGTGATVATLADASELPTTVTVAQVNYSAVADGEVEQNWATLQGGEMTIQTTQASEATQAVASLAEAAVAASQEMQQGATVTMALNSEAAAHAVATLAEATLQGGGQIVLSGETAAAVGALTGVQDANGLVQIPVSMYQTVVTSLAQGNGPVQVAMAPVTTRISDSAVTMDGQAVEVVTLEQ
Chain of Retinoic acid receptor RXR-alpha (Homo sapiens) (P19793 whole entry, looked up, the tested form may be a part): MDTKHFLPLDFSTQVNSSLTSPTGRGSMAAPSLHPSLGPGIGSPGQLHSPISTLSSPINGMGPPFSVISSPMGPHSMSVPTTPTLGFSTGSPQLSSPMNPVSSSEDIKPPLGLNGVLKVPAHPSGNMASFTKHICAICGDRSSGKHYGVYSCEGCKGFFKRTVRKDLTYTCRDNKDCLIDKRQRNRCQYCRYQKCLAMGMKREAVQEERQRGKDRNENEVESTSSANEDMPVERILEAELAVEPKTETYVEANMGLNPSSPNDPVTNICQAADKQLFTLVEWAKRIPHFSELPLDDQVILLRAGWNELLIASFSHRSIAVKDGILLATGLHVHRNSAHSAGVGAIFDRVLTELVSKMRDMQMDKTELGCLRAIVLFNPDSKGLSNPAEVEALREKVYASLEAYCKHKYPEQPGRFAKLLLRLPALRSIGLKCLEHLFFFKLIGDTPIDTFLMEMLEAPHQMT

Take `COC(=O)c1ccccc1S(=O)(=O)NC(=O)Nc1nc(C)cc(C)n1`: the outcome in assay [1], in assay [2], in [3], in assay [4], in assay [5] and in assay [6] was inactive. The result in assay [7] was inactive.

`C=CCO`: the result in [8], in assay [9], in assay [1], in [2], in assay [3] and in assay [4] was inactive. Also, the compound was called inactive in [10], in assay [11], in assay [12], in [13], in assay [14] and in [15].

By AC50 is commonly meant the concentration at which the activity in the assay is half-maximal. On to `O=C(O)CCCc1ccc(N(CCCl)CCCl)cc1`, for which the result in assay [8], in assay [9], in assay [2], in [16], in assay [3] and in assay [4] was inactive. For the same compound, the result in assay [17], in assay [5], in assay [10], in assay [6], in assay [18] and in assay [7] was inactive. The result in assay [14] and in assay [15] was inactive. Further, the concentration at half-maximal activity (AC50) in assay [11] was 64.5 µM (active) and 68.4 µM (active) and 32.3 µM (active); in assay [13] it was 62.6 µM (active) and 64.8 µM (active) and 27.3 µM (active); in assay [15] it was 71 µM (active).

For the compound `CNC(=N[N+](=O)[O-])NCC1CCOC1` (stereo unspecified), the result in assay [8], in assay [9], in [1], in assay [2], in [19] and in [3] was inactive. The compound was classed as inactive in [4], in assay [5], in [12], in assay [13] and in [15].

With `CC(C)(O)C#N`, the compound was called inactive in assay [8], in assay [9], in [2], in assay [19], in assay [17] and in assay [5]. Further, the call in assay [20], in assay [6], in assay [11], in assay [12], in assay [13] and in assay [14] was inactive. The result in assay [15] was inactive. For the same compound, the AC50 in assay [7] is 78.5 µM (active).

Source of the values: PubChem BioAssay (EPA / NIEHS).
